“And” between values parts separate entries of the source, which are not always exact repeats. Equal entries are not always repeated. Some structures have more than one record in an assay (separate samples or runs), and their calls can disagree. The source made the active and inactive calls. Unless noted, the call rests on the fitted dose curve; in most records, active means well fitted curve in the direction sought with a large enough effect in the repeat runs; inconclusive means weak or mixed curves; inactive means no such curve, though single readings can be large; an effect the other way counts as inactive or inconclusive.

These results are taken from PubChem BioAssay (Tox21).

Assay [1] in a line: qHTS assay to identify small molecule antagonists of the glucocorticoid receptor (GR) signaling pathway - cell viability counter screen (AID 720693). Further: nearly all actives have a fitted effect of over 55% in size. Further: potency means the concentration at half of the fitted maximal effect. In general terms: Quantitative high-throughput screening tests each substance at several concentrations.
Assay [2] is described as follows: qHTS assay for identifying genotoxic compounds that show differential cytotoxicity against isogenic chicken DT40 cell lines with known DNA damage response pathways - wild type cell line (AID 743012). Further: nearly all actives have a fitted effect of over 60% in size. Further: potency means the concentration at half of the fitted maximal effect. The method, boiled down: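 Viability of DNA repair-proficient chicken DT40 cells was assessed by CellTiter-Glo luminescence following 40 h compound exposure at 37 C/5% CO2.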

Assay [3] is described as follows: qHTS assay for identifying genotoxic compounds that show differential cytotoxicity against isogenic chicken DT40 cell lines with known DNA damage response pathways - Rev3 mutant cell line (AID 743014). Further: nearly all actives have a fitted effect of over 55% in size. Further: potency means the concentration at half of the fitted maximal effect.
Assay [4] in a line: qHTS assay for identifying genotoxic compounds that show differential cytotoxicity against isogenic chicken DT40 cell lines with known DNA damage response pathways - Rad54/Ku70 mutant cell line (AID 743015). Further: nearly all actives have a fitted effect of over 60% in size. Further: potency means the concentration at half of the fitted maximal effect.
A short description of assay [5]: qHTS assay to identify small molecule antagonists of the androgen receptor (AR) signaling pathway - cell viability counter screen (AID 743033; further: nearly all actives have a fitted effect of over 45% in size).
A short description of assay [6]: qHTS assay to identify small molecule antagonists of the androgen receptor (AR) signaling pathway using the MDA cell line - cell viability counter screen (AID 743041; further: nearly all actives have a fitted effect of over 45% in size). Put shortly: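 Cytotoxicity counter screen: MDA-kb2 AR-luc cells, compound + R1881, 16 h, 37C, 0% CO2; CellTiter-Fluor added at 15.5 h, fluorescence read after 30 min.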
For assay [7], the system named is thyroid hormone receptor (rat, GH3 cells). The experiment in a line: qHTS assay to identify small molecule agonists of the thyroid receptor (TR) signaling pathway (AID 743066; calls by dose curve).
Assay [8] is described as follows: qHTS assay to identify small molecule antagonists of the estrogen receptor alpha (ER-alpha) signaling pathway - cell viability counter screen (AID 743074; calls by dose curve;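 further: HEK293 cells carrying ER-alpha-UAS-bla reporter stimulated with 17beta-estradiol; nearly all actives have a fitted effect of over 45% in size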).
A short description of assay [9]: qHTS assay to identify small molecule antagonists of the estrogen receptor alpha (ER-alpha) signaling pathway using the BG1 cell line - cell viability counter screen (AID 743081).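 Further: compound given together with 17beta-estradiol as the ER stimulus; nearly all actives have a fitted effect of over 45% in size.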 Further: potency means the concentration at half of the fitted maximal effect.
In a further assay the target is Aromatase (Homo sapiens) (UniProt P11511). The experiment in a line: qHTS assay to identify aromatase inhibitors (AID 743083). Further: nearly all actives have a fitted effect of over 55% in size. Further: potency means the concentration at half of the fitted maximal effect.
A short description of assay [10]: qHTS assay to identify small molecule antagonists of the thyroid receptor (TR) signaling pathway - cell viability counter screen (AID 743064). Further: nearly all actives have a fitted effect of over 50% in size. Further: potency means the concentration at half of the fitted maximal effect. The method, boiled down: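 Compounds were tested on GH3.TRE-Luc cells in the presence of T3 at 1 nM final. Following 23.5 h at 37 °C, cell viability was quantified by CellTiter-Fluor.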
Assay [11] is described as follows: qHTS assay to identify small molecule antagonists of the thyroid receptor (TR) signaling pathway (AID 743065). Further: nearly all actives have a fitted effect of over 55% in size. Further: potency means the concentration at half of the fitted maximal effect. The method, boiled down: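 GH3.TRE-Luc rat pituitary cells (two TREs driving luciferase) were dosed with compound, then stimulated with 1 nM T3 (final) for 23.5 h at 37 C. ONE-Glo luminescence was the read-out, with CellTiter-Fluor fluorescence as the cytotoxicity counter-screen.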

Assay [12] addresses Estrogen receptor (Homo sapiens) (UniProt P03372). The experiment in a line: qHTS assay to identify small molecule antagonists of the estrogen receptor alpha (ER-alpha) signaling pathway (AID 743069; active means well fitted curve in the direction sought with a large enough effect in the signal ratio in the repeat runs, not every such curve was filed as active; inconclusive means weak or mixed curves, or effect the other way; inactive means no such curve, though single readings can be large or run the other way; the % refers to the signal ratio; further: potency means the concentration at half of the fitted maximal effect). Put shortly:
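Beta-lactamase FRET fluorescence is read after 2 hr at room temperature with LiveBLAzer B/G substrate. Before that, ER-alpha-bla HEK293 cells sit 4 hr after plating, then receive compound plus 17beta-estradiol and incubate 18 hr at 37C.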

Assay [13] has the same target. The experiment in a line: qHTS assay to identify small molecule agonists of the estrogen receptor alpha (ER-alpha) signaling pathway (AID 743075; calls by dose curve;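 further: HEK293 GripTite cells with ER-alpha and UAS-driven beta-lactamase reporter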).
Assay [14] has the same target. The experiment in a line: qHTS assay to identify small molecule agonists of the estrogen receptor alpha (ER-alpha) signaling pathway using the BG1 cell line (AID 743079). Further: nearly all actives have a fitted effect of over 20% in size. Further: potency means the concentration at half of the fitted maximal effect.
Assay [15] is described as follows: qHTS assay to identify small molecule antagonists of the estrogen receptor alpha (ER-alpha) signaling pathway using the BG1 cell line (AID 743080; calls by dose curve;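 further: BG1 cells stimulated with 17beta-estradiol alongside compound; nearly all actives have a fitted effect of over 25% in size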; further: potency means the concentration at half of the fitted maximal effect). Put shortly: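 Quantitative HTS on the Tox21 10K library: BG1 cells with endogenous ER-alpha and ERE-luciferase reporter, 17beta-estradiol stimulation, 21.5 h compound exposure, luminescence endpoint with parallel fluorescence cytotoxicity counter-read.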

The target in assay [16] is Androgen receptor (Homo sapiens) (UniProt P10275). The experiment in a line: qHTS assay to identify small molecule antagonists of the androgen receptor (AR) signaling pathway (AID 743035; active means well fitted inhibition curve with a large enough effect in the signal ratio in the repeat runs, not every such curve was filed as active; inconclusive means weak or mixed curves, or effect the other way; inactive means no such curve, though single readings can be large or run the other way; the % refers to the signal ratio). The method, boiled down:
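Reporter HEK293 cells were exposed to compounds and R1881 overnight (16 h, 37C); beta-lactamase activity was then quantified by FRET fluorescence.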

Assay [17] shares this target. The experiment in a line: qHTS assay to identify small molecule agonists of the androgen receptor (AR) signaling pathway (AID 743036; active means well fitted activation curve with a large enough effect in the signal ratio in the repeat runs, with a control signal flat, not every such curve was filed as active; inconclusive means weak or mixed curves, or effect the other way; inactive means no such curve, though single readings can be large or run the other way; the % refers to the signal ratio). The method, boiled down: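 Beta-lactamase under UAS control, stably integrated in HEK293 GripTite cells, reports receptor activation. After 16 h compound treatment, cells received FRET substrate for 2 h at room temperature before fluorescence reading.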

Assay [18] shares this target. The experiment in a line: qHTS assay to identify small molecule agonists of the androgen receptor (AR) signaling pathway using the MDA cell line (AID 743040; further: nearly all actives have a fitted effect of over 20% in size). Put shortly: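 Luciferase read-out, ONE-Glo, 30 min RT. Cells: MDA-kb2 AR-luc, MMTV promoter with AR and GR response elements. Compound exposure 16 h, 37C, 0% CO2, after 5 h pre-incubation. qHTS agonist mode.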

The target is the same in assay [19]. The experiment in a line: qHTS assay to identify small molecule antagonists of the androgen receptor (AR) signaling pathway using the MDA cell line (AID 743042; further: nearly all actives have a fitted effect of over 55% in size). The method, boiled down:
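MDA-kb2 breast carcinoma cells carrying MMTV-luciferase (AR/GR responsive) were co-treated with compounds and the agonist R1881 for 16 h at 37C. Inhibition read as ONE-Glo luminescence; CellTiter-Fluor fluorescence measured in parallel for cytotoxicity.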

Sequence of Aromatase (Homo sapiens) (P11511 whole entry, looked up): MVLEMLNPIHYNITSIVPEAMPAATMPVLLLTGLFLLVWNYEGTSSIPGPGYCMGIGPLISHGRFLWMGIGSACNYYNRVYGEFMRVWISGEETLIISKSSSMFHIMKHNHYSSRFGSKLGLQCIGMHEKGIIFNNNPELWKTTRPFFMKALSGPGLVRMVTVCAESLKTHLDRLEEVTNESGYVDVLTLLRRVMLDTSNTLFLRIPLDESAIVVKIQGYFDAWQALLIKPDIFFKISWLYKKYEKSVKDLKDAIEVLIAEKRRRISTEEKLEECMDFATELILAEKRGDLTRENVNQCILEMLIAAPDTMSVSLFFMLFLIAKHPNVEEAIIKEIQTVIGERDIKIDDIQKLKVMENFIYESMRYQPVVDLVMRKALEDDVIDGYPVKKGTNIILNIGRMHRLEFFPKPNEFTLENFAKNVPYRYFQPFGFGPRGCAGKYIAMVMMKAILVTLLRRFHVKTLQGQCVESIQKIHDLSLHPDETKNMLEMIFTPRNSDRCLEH
Sequence of Estrogen receptor (Homo sapiens) (P03372 whole entry, looked up): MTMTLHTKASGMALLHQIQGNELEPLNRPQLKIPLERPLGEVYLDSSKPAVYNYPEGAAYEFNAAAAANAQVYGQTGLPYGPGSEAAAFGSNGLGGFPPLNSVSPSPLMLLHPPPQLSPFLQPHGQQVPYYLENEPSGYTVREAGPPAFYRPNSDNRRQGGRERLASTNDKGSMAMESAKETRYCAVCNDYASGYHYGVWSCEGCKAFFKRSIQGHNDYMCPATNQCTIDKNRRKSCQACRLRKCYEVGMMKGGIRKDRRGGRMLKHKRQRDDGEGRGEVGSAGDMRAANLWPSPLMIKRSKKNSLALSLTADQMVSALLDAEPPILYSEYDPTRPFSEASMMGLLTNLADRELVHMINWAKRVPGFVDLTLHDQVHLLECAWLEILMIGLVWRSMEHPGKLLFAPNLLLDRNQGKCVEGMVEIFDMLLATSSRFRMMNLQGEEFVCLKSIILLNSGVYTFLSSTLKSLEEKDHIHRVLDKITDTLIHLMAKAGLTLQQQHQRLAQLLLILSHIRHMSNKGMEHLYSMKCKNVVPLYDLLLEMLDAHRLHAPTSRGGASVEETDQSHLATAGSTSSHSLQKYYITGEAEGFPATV
Sequence of Androgen receptor (Homo sapiens) (P10275 whole entry, looked up): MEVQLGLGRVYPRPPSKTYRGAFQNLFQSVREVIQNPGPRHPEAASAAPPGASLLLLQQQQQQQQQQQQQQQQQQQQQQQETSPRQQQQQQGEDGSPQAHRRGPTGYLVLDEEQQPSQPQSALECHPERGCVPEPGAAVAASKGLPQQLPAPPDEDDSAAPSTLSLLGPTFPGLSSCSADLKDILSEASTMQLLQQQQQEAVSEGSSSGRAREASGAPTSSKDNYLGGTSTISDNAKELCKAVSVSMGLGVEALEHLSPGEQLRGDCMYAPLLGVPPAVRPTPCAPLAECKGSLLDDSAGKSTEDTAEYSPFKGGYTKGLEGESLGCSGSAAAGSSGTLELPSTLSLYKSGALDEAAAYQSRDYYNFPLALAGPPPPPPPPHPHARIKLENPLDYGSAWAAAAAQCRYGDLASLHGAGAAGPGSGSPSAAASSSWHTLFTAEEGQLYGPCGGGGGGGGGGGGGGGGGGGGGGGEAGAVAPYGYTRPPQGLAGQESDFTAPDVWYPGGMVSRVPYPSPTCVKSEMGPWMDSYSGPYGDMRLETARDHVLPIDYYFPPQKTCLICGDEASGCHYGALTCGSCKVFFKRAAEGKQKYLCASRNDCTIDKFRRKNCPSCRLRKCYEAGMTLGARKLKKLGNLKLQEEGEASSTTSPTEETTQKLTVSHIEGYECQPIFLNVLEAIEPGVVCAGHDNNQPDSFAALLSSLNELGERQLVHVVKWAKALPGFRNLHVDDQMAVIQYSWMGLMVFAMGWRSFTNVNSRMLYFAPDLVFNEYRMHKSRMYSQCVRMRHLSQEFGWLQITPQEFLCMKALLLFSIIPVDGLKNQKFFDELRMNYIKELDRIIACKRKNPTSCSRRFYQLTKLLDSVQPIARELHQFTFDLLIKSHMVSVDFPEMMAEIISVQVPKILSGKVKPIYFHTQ

On to `CCOC(=O)C1OC1c1ccccc1` (centres undefined), for which the Potency result in assay [1], in assay [2], in assay [3], in assay [4], in [5] and in assay [6] was “inactive” each time. The Potency result (in assay [8]; in assay [9]; with Aromatase (Homo sapiens)) was “inactive” throughout. In assay [7], the compound was called inactive.
`CCC(C)C=O` (centres undefined): the Potency result in assay [1], in assay [2], in assay [3], in assay [5], in assay [6] and in [10] was “inactive” throughout. Also, the Potency result in assay [11], in [12], in assay [8], in assay [13], in assay [14] and in assay [15] was “inactive” throughout. Besides, the Potency entry (in assay [9]; with Aromatase (Homo sapiens)) was “inactive” in each case. Also, in assay [7], the result was inactive.
Consider `CC(C)(C)C(=O)C1C(=O)c2ccccc2C1=O`, for which the Potency result (in assay [1]; in assay [5]; in assay [8]; in [13]; in the assay with Aromatase (Homo sapiens)) was “inactive” each time. Further, the Potency in assay [2] is 60.5 µM (active) and 12.2 µM (active); in assay [3], “inactive and 13.7 µM (active)”; in assay [4], 13.7 µM (active); in [10] it was 67.9 µM (active); in assay [12], 54.4 µM [inconclusive] (active) and 54.9 µM [inconclusive] (active). The call in assay [7] was inactive.
`Oc1ccc2ccccc2c1N=Nc1ccccc1`: the Potency result in assay [1], in assay [2], in [3], in assay [4], in assay [5] and in [6] was “inactive” each time. Further, the Potency entry (in assay [12]; in [8]; in assay [13]; with Aromatase (Homo sapiens)) was “inactive” each time. Further, the Potency result is “inactive and 54.5 µM (active)” in assay [10]; 19.3 µM (active) and 30.6 µM (active) in assay [14]; “inactive and 34.4 µM (active)” in assay [9]. For the same compound, in assay [7], the compound was called inactive.
Regarding `Cc1ccc(N)c(S(=O)(=O)O)c1`, the Potency result in [1], in assay [2], in assay [3], in [4], in [5] and in assay [6] was “inactive” in each case. Besides, the Potency result (in [10]; in assay [8]; in assay [9]; with Aromatase (Homo sapiens)) was “inactive” each time. Moreover, the result in assay [7] was inactive.
Turning to `CCCCCCOC(C)=O`, the Potency result in [1], in [2], in assay [5], in assay [6], in [10] and in [12] was “inactive” each time. Besides, the Potency result (in assay [8]; in assay [13]; in assay [14]; in [15]; in assay [9]; with Aromatase (Homo sapiens)) was “inactive” throughout. Further, the results for the Potency in [3] and in [4] were 54.5 µM (active) and 61.1 µM (active), respectively.
Turning to `CCCCCC/C=C/CCCCCCCC(=O)O`, the Potency entry in assay [1], in [2], in assay [3], in [4], in assay [5] and in [6] was “inactive” throughout. Further, the Potency result (in assay [12]; in assay [8]; in assay [13]; in assay [15]; in assay [9]; with Aromatase (Homo sapiens)) was “inactive” each time. The Potency in assay [14] was 30.7 µM (active) and inactive.
For `CCc1ccccc1O`, the Potency result in [1], in [2], in [3], in [4], in [5] and in [6] was “inactive” each time. The Potency entry in assay [10], in [12], in assay [13], in assay [14], in assay [15] and in assay [9] was “inactive” each time. For the same compound, in the assay with Aromatase (Homo sapiens), the Potency entry was “inactive”. In assay [7], the result was inactive.
Consider `C=C(C)C(=O)OCCCCCC`, for which the Potency result in assay [1], in assay [2], in assay [3], in [5], in assay [6] and in [10] was “inactive” throughout. The Potency result in [11], in assay [12], in [8], in assay [13], in assay [14] and in assay [15] was “inactive” in each case. For the same compound, the Potency entry (in [9]; with Aromatase (Homo sapiens)) was “inactive” throughout. For the same compound, the outcome in assay [7] was inactive.
As for `Nc1nc2ncc(CNc3ccc(C(=O)N[C@@H](CCC(=O)O)C(=O)O)cc3)nc2c(=O)[nH]1`, the Potency entry in assay [1], in assay [2], in [3], in assay [5], in assay [6] and in assay [8] was “inactive” each time. Further, the Potency result (in assay [9]; in the assay with Aromatase (Homo sapiens)) was “inactive” throughout. The compound was called inactive in [16], in assay [17], in assay [18] and in assay [19].
Regarding `C=C1C2CCC(C2)C1(C)C` (centres undefined), the Potency result in [1], in assay [2], in assay [3], in [4], in assay [5] and in assay [6] was “inactive” each time. Further, the Potency entry in [10], in [12], in assay [8], in assay [13], in assay [14] and in assay [15] was “inactive” throughout. Also, the Potency entry (in assay [9]; with Aromatase (Homo sapiens)) was “inactive” each time. The compound was called inactive in assay [7].
Consider `COCC(C)O` (centres undefined), for which the Potency result in assay [1], in assay [2], in assay [3], in assay [5], in assay [6] and in assay [10] was “inactive” in each case. Moreover, the Potency entry in assay [11], in assay [12], in assay [8], in assay [13], in assay [15] and in assay [9] was “inactive” throughout. The Potency entry with Aromatase (Homo sapiens) was “inactive”. Further, the call in [7] was inactive. Also, the Potency result in assay [14] is “inactive and 61.1 µM (active)”.
`CCCCOCCOCCOC(=O)CCCCC(=O)OCCOCCOCCCC`: the Potency result in assay [1], in [2], in assay [3], in assay [4], in assay [5] and in assay [6] was “inactive” throughout. Further, the Potency entry in [10], in assay [12], in [8], in [13], in assay [14] and in [15] was “inactive” in each case. The Potency result (in assay [9]; in the assay with Aromatase (Homo sapiens)) was “inactive” each time. In [7], the compound was classed as inactive.
As to `CC#C[C@]1(O)CC[C@H]2[C@@H]3CCC4=CC(=O)CCC4=C3[C@@H](c3ccc(N(C)C)cc3)C[C@@]21C`, the Potency was 5.35 µM (active) in assay [1]; 5.96 µM (active) and 30.6 µM (active) in assay [2]; 9.44 µM (active) and 48.6 µM (active) in assay [3]; 5.96 µM (active) and 21.7 µM (active) in [4]; 9.44 µM (active) and 34.4 µM (active) in [10]; 4.73 µM (active) and 24.3 µM (active) in assay [11]. The Potency is 16.8 µM (active) and 68.6 µM (active) in assay [15]; 11.9 µM (active) and 30.6 µM (active) with Aromatase (Homo sapiens). For the same compound, the call in assay [7] was inactive. The Potency entry in assay [8], in assay [13] and in assay [9] was “inactive” throughout.
Turning to `NCc1cccc(CN)c1`, the Potency entry in [1], in assay [2], in assay [3], in assay [4], in assay [5] and in assay [6] was “inactive” throughout. Besides, the Potency entry in assay [12], in [8], in assay [13], in [14], in assay [15] and in [9] was “inactive” in each case. Also, in the assay with Aromatase (Homo sapiens), the Potency result is “inactive”. Moreover, the compound was classed as inactive in assay [7].
`CC(C)(C)C1CCC(O)CC1` (centres undefined): the Potency result in assay [1], in assay [2], in [3], in [4], in assay [5] and in assay [6] was “inactive” throughout. The Potency entry in [12], in [8], in assay [13], in assay [14], in assay [15] and in assay [9] was “inactive” in each case. In the assay with Aromatase (Homo sapiens), the Potency result was “inactive”. In assay [7], the call was inactive.
Turning to `CCc1ccc(O)cc1`, the Potency entry in [1], in assay [2], in assay [3], in assay [5], in [6] and in assay [10] was “inactive” each time. The Potency entry (in assay [11]; in assay [8]; in assay [9]; with Aromatase (Homo sapiens)) was “inactive” each time. In addition, the outcome in assay [16], in assay [17], in [18], in assay [19] and in [7] was inactive.
